# Assay results as given in PubChem BioAssay (NCATS).
# Records with an inconclusive call do not appear. Active and inactive are the calls of the source. The call rests on the fitted dose curve; in most records, active means well fitted inhibition curve with a large enough effect; inconclusive means small, poorly fitted or top-dose-only effect; inactive means flat fitted curve, though single readings scatter. Where a SMILES comes first, the peptide text is derived from it. [ ]: non-standard residue; d: D form. ξ: configuration not given here. ξPhe(βξ-Me) = CC(c1ccccc1)C(N)C(=O)O; GABA = NCCCC(=O)O
# Tested on: HEK293
# Test: Cytotoxic Profiling of Annotated Libraries Using Quantitative High-Throughput Screening (AID 1296008); further: nearly all actives have a fitted effect of over 60% in size
# Conditions: Five cell lines viability, CellTiter-Glo ATP luminescence, 48-72 h; max response: hits give low values
# From the text: Cell-based phenotypic screening is a commonly used approach to discover biological pathways, novel drug targets, chemical probes and high-quality hit-to-lead molecules. Many hits identified from high-throughput screening campaign are ruled out through a series of follow-up potency, selectivity/specificity, and cytotoxicity assays. Prioritization of molecules with little or no cytotoxicity for a more in-depth downstream evaluation influence the future direction of projects, so cytotoxicity profiling of the screening libraries at early stage is essential for increasing the likelihood of candidate success. […] For the annotated library, we also examined the primary targets and mechanistic pathways regularly associated with cell death. To our knowledge, this is the first study to use high-throughput screening to profile large libraries for cytotoxicity assessment in both normal and cancer cell lines. In summary, the results generated here constitutes a valuable resource for the scientific community and provides insight on identifying cytotoxic compounds with particular mechanisms of action, and prioritizing compounds with suitable cytotoxicity profile for further evaluation.
# A pintool (Kalypsys) was used to transfer 23 nL of compound solution to the 1536-well assay plates. After 48 or 72 hr incubation at 37 degree Celsius, 5% CO2 and 95% humidity, 2.5 uL of CellTiter-Glo (Promega) was dispensed into each well using a dispenser (Aspect Automation, St. Paul, MN) with solenoid valves (Lee Valves, Westbrook CT). Plates were left at room temperature for 10 min before imaging the ATP-coupled luminescence using a ViewLux microplate imager (PerkinElmer, Waltham, MA).
# On the % scale 0 is the no-effect control and ±100 the full control effect; potency means the concentration at half of the fitted maximal effect.
SMILES,Potency,outcome,max response
C=C1C(=O)OC2C1CCC(=C)C1CC(OC(C)=O)C(=C)C12 (stereo not given),11.6 µM (active),–,–
CCc1c(C)nc2c(-c3cnn(-c4cc(CO)ccn4)c3)c[nH]n2c1=O,–,inactive,–
Cc1cc(C(=O)N2Cc3cnn(C)c3Nc3ccccc32)ccc1CNC(=O)N1CCC[C@H]1C(=S)N1CCCN(C)CC1,–,–,-0.106% (inactive)
O=C(Cc1ccc(-c2ccccc2)cc1)NC1CCC1,–,–,2.52% (inactive)
C[C@@H]1C[C@@H]([C@@H](O)C(C)(C)O)O[C@H]2C[C@@]3(C)C(=C12)C[C@H](O)[C@H]1[C@@]2(C)CCC(=O)C(C)(C)C2CC[C@@]13C (stereo not given in full),–,–,3.48% (inactive)
Cc1cc(Nc2ncc3cc(-c4c(Cl)cccc4Cl)c(=O)n(C)c3n2)ccc1F,2.31 µM (active),–,–
C[C@@H]([C@@H](O)c1ccc(O)cc1)N1CCC(O)(c2ccccc2)CC1,–,–,-2% (inactive)
COC(=O)C1(C)c2[nH]c3ccccc3c2CCN1C(=O)CCl (stereo not given),7.31 µM (active),–,–
COc1cc(/C=C/C(=O)OC[C@H]2O[C@@](CO)(O[C@H]3O[C@H](CO)[C@@H](O)[C@H](O)[C@H]3O)[C@@H](OC(=O)/C=C/c3ccc(O)c(OC)c3)[C@@H]2O)ccc1O,–,–,4.27% (inactive)
CCOC(=O)c1sc(NC(=O)[C@H](C(C)C)n2c(=O)[nH]c3ccccc3c2=O)nc1C,–,–,-9.44% (inactive)
C=C(C(=O)O)[C@@H]1CC[C@@]2(C)CC[C@H](O)[C@@]2(C(C)=O)C1,–,–,-2.38% (inactive)
CN(C)CCn1cc(S(=O)(=O)c2cccc(F)c2)c2cccnc21,–,inactive,–
O=C1C=CC(O)(/C=C/C(=O)OC[C@H]2O[C@@H](Oc3ccc(O)cc3)[C@H](O)[C@@H](O)[C@@H]2O)C=C1,–,–,-4.12% (inactive)
CCC1=CC2CN(C1)Cc1c([nH]c3ccccc13)[C@@](C(=O)OC)(c1cc3c(cc1OC)N(C)[C@H]1[C@@](O)(C(=O)OC)[C@H](OC(C)=O)[C@]4(CC)C=CCN5CC[C@]31[C@@H]54)C2 (stereo not given in full),0.1 µM (active),–,–
CC(C)C(NC(=O)c1ccc2ccccc2n1)C(=O)NC(CC(=O)O)C(=O)COc1c(F)cccc1F (stereo not given),–,–,-1.52% (inactive)
N#Cc1c(Oc2ccc(F)c(NC(=O)Cc3cccc(C(F)(F)F)c3)c2)ccc2nc(NC(=O)C3CC3)sc12,1.3 µM (active),–,–
C[C@@]12CC[C@@H]3[C@@](CC[C@H]4[C@@]3(C)CCC[C@@]4(C)C(=O)O)(CC1=O)C2,–,–,-6.36% (inactive)
CC(C)(C)c1cc(Br)cc([C@H](CC(=O)O)NC(=O)CNC(=O)c2cc(O)cc(NC3=NCC(O)CN3)c2)c1 (stereo not given in full),–,–,-3.62% (inactive)
CCCCc1ccc(C(=O)Nc2cc(-c3ccc(Cl)cc3)nn2-c2ccc(Cl)cc2)cc1,–,–,-22.4% (inactive)
FC(F)(F)c1ccc(Nc2nc(-c3c(C(F)(F)F)nc4ccccn34)cs2)cc1,0.326 µM (active),–,–

SMILES,Potency,outcome,max response
CC(=O)OC1CC2(C)C3=CCC4(C)C5C(O)C(O)C(C(C)C)C5(C)CCC4(C)C3CCC2C(C)(C)C1OC1OC(CO)C(O)C(O)C1O (stereo not given),–,–,-1.39% (inactive)
CCn1cc(NC(=S)Nc2cc(Cl)ccc2OC)c(C(N)=O)n1,–,–,-2.95% (inactive)
COc1ccc(CN2C(=O)C(=O)c3cc(S(=O)(=O)N4CCC[C@H]4COc4cccnc4)ccc32)cc1,–,inactive,–
CC1CCC2(OC1)OC1CC3C4CC=C5CC(O)CC(O[C@@H]6OC[C@@H](O)[C@H](O)[C@H]6O)C5(C)C4CCC3(C)C1(O)C2C (stereo not given in full),–,–,3.32% (inactive)
COC(=O)C1=CO[C@@H](O[C@@H]2O[C@H](CO)[C@@H](O)[C@H](O)[C@H]2O)[C@H]2[C@@H]1CC(OC)O[C@@H]2C (stereo not given in full),–,–,4.51% (inactive)
C=C1CCC2C(C)(C(=O)O)CCCC2(C)C1CCC(C)CC(=O)O (stereo not given),–,–,-0.0508% (inactive)
O=C(CN1C(=O)C2(CCCC2)NCC1c1cc(F)cc(F)c1)Nc1ccc2c(c1)CC1(C2)C(=O)Nc2ncccc21 (stereo not given),–,–,-6.98% (inactive)
COc1cc2c3c(cc4ccccc4c3c1O)NC2=O,–,–,-10.3% (inactive)
COc1ccc2nc(S(=O)(=O)Cc3ncc(C)c(OC)c3C)[nH]c2c1,16.4 µM (active),–,–
CC(=O)OC1C[C@@]2(C)[C@@H](CC[C@@H](C)[C@]23Cc2c(O)cc4c(c2O3)CNC4=O)C(C)(C)[C@@H]1O (stereo not given in full),–,–,1.75% (inactive)
CC(=O)O[C@H]1[C@@H](O)[C@H](O[C@H]2[C@@H]3C=CO[C@@H](O[C@H]4O[C@@H](CO)[C@H](O)[C@@H](O)[C@@H]4O)[C@@H]3[C@@]3(CO)O[C@@H]23)O[C@@H](C)[C@@H]1OC(=O)/C=C/c1ccccc1,–,–,4.7% (inactive)
COc1cc2nc(N3CCC(N4CCCCC4)CC3)nc(NC3CCCCCC3)c2cc1OC,5.17 µM (active),–,–
CS(=O)(=O)N1CCC(NC(=O)c2[nH]ncc2NC(=O)c2c(Cl)cccc2Cl)CC1,1.16 µM (active),–,–
CCOC(=O)C(CCc1ccccc1)NC1CSC(c2cccs2)CN(CC(=O)O)C1=O (stereo not given),–,–,-2.54% (inactive)
CC(C)(O)/C=C/C1=CC(=O)[C@@](C)(O)C[C@H]1O,–,–,-6.16% (inactive)
C/C(=C\CC[C@@H](C)[C@H]1CC(O)[C@@]2(C)C3CC[C@H]4C(C)(C)[C@@H](OC5OCC(O)C(O)C5OC5OC(CO)C(O)C(O)C5O)CC[C@@]45C[C@@]35CC(O)[C@]12C)C(=O)O (stereo not given in full),–,–,0.167% (inactive)
N=c1nc2n(cc1F)C1OC(CO)C(O)C1O2 (stereo not given),5.17 µM (active),–,–
Cn1nnc(-c2ccc(-c3ccc(N4C[C@H](CO)OC4=O)cc3F)cn2)n1,4.11 µM (active),–,–
COc1ccc(C(=O)n2c(C)c(Cc3cccc(O[C@@H](C)C(=O)O)c3)c3cc(OC(F)(F)F)ccc32)cc1,–,–,-1.86% (inactive)
CC1NC(=O)CCCNC(=O)C(Cc2c[nH]c3ccccc23)NC(=O)C(C)NC(=O)C(C(C)C)NC(=O)C(C(C)c2ccccc2)NC(=O)C(C(C)C)NC1=O (stereo not drawn) (cyclo([GABA]AV[ξPhe(βξ-Me)]VAW); configuration not given here),–,–,-4.9% (inactive)
